Test systems include RPMI-8226 leukemia; OVCAR-8 ovarian; OVCAR-5 ovarian; OVCAR-4 ovarian; SK-OV-3 ovarian; IGROV1 ovarian; OVCAR-3 ovarian; HS 578T breast; T-47D breast; NCI/ADR-RES ovarian.
Holding throughout (assay): NCI-60 one-dose screen, 48 h (100 = growth as untreated, 0 = no growth, -100 = all killed)
What all share (settings): 10 µM

Compounds without any hit were thinned out: in the full panel of roughly 83,000, 20% have a hit.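 48-hour exposure, single concentration, 96-well plates; percent growth endpoint where 0 means no net growth. Active: below 10.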 A number with no mark means an inactive call. Calls of active or inactive are those of the source.

For `O=C(O)CC(Cl)C(Cl)CC(=O)O` (stereo not given), the growth in the assay on RPMI-8226 leukemia is 99.2%; in the assay with OVCAR-8 ovarian, 102%; in the assay on OVCAR-5 ovarian, 106%; with OVCAR-4 ovarian, 104%; in the assay on SK-OV-3 ovarian, 98.1%; with IGROV1 ovarian, 106%. The growth is 106% in the assay with OVCAR-3 ovarian, 115% in the assay on HS 578T breast and 99.6% with T-47D breast.
Turning to `O=C(N/N=C/c1ccccc1)C(Oc1ccccc1)c1ccccc1` (stereo not given), the growth is 98.1% with RPMI-8226 leukemia; 100% in the assay on OVCAR-8 ovarian; 101% in the assay on OVCAR-5 ovarian; 102% with OVCAR-4 ovarian; 104% in the assay with SK-OV-3 ovarian; 98.9% in the assay with IGROV1 ovarian. In addition, the growth is 105% in the assay on OVCAR-3 ovarian, 75.2% with NCI/ADR-RES ovarian and 94.4% with T-47D breast.
Turning to `CC1(C)N=C(N)N=C(N)N1c1ccc(CCc2ccccc2)c(Cl)c1`, the growth is 26.2% with RPMI-8226 leukemia; 16.8% with OVCAR-8 ovarian; 36.3% in the assay with OVCAR-5 ovarian; 38% with OVCAR-4 ovarian; 36.3% in the assay on SK-OV-3 ovarian; 28.1% in the assay on IGROV1 ovarian. For the same molecule, the growth in the assay on OVCAR-3 ovarian is 23.7%; with HS 578T breast, 69.3%; in the assay on T-47D breast, 30.3%.
As for `COc1cc(NC(=O)c2sc3nc4c(cc3c2N)C(O)CCC4)cc(OC)c1` (stereo not given), the growth with RPMI-8226 leukemia was 88.2%; in the assay on OVCAR-8 ovarian it was 97.5%; in the assay on OVCAR-5 ovarian, 100%; in the assay with OVCAR-4 ovarian, 96.6%; in the assay on SK-OV-3 ovarian it was 97.4%; in the assay with IGROV1 ovarian it was 85.7%. For the same molecule, the growth was 95.3% with OVCAR-3 ovarian, 106% in the assay on HS 578T breast and 90.8% with T-47D breast.
With `Cc1ccc(NC(=O)NC2CCCCC2)cc1`, the growth in the assay with RPMI-8226 leukemia is 108%; in the assay with OVCAR-8 ovarian, 106%; in the assay with OVCAR-5 ovarian it was 103%; in the assay with OVCAR-4 ovarian, 114%; in the assay on SK-OV-3 ovarian, 95.8%; in the assay with IGROV1 ovarian it was 105%. The growth was 109% in the assay with OVCAR-3 ovarian, 107% in the assay with HS 578T breast and 93.2% with T-47D breast.
`CC1=C(N2CCOCC2)C(N2CCOCC2)=C(C)C(=O)C1=O`: the growth was 105% in the assay with RPMI-8226 leukemia; 97.2% with OVCAR-8 ovarian; 97.6% in the assay with OVCAR-5 ovarian; 104% in the assay on OVCAR-4 ovarian; 105% with SK-OV-3 ovarian; 101% in the assay with IGROV1 ovarian. In addition, the growth with OVCAR-3 ovarian is 109%; in the assay on HS 578T breast, 109%; with T-47D breast, 95.1%.
For `CC(C)N(CCNc1nc(C(Cl)(Cl)Cl)nc2cc(Cl)ccc12)C(C)C`, the growth was 3.61% (active) in the assay with RPMI-8226 leukemia; -73.9% (active) in the assay with OVCAR-8 ovarian; -11.1% (active) in the assay on OVCAR-5 ovarian; 7.56% (active) with OVCAR-4 ovarian; -27.6% (active) in the assay on SK-OV-3 ovarian; -38.4% (active) with IGROV1 ovarian. Besides, the growth in the assay with OVCAR-3 ovarian is -37.5% (active); in the assay with HS 578T breast it was 12%; with T-47D breast, 5.12% (active).
For `COc1ccc(/C(=C2/O[C@@H]([C@H]3COC(C)(C)O3)[C@H]3OC(C)(C)O[C@@H]23)c2cc(OC)c(OC)c(OC)c2)cc1O`, the growth is 36.4% in the assay on RPMI-8226 leukemia; 96.1% with OVCAR-8 ovarian; 92.9% with OVCAR-5 ovarian; 106% in the assay with OVCAR-4 ovarian; 90.1% in the assay on SK-OV-3 ovarian; 92.6% in the assay with IGROV1 ovarian. Moreover, the growth was 58.3% with OVCAR-3 ovarian, -10.5% (active) with NCI/ADR-RES ovarian and 115% in the assay on T-47D breast.
In the case of `COc1cc(/C=C2\CCCC3=C2N=C2SC=NN2C3c2cc(OC)c(OC)c(OC)c2)cc(OC)c1OC` (stereo not given), the growth with RPMI-8226 leukemia is -22.5% (active); in the assay on OVCAR-8 ovarian it was 9.84% (active); with OVCAR-5 ovarian it was 91.9%; in the assay with OVCAR-4 ovarian it was 47%; in the assay on SK-OV-3 ovarian, 57.4%; with IGROV1 ovarian, 29%. Besides, the growth with OVCAR-3 ovarian is 29.3%; in the assay with NCI/ADR-RES ovarian, 18.5%; in the assay with T-47D breast it was 61.4%.
`COc1ccc(C2=NN(C(=O)c3ccc(S(C)(=O)=O)cc3)C(c3ccc(OC)c(OC)c3)C2)c(OC)c1` (stereo not given): the growth was 110% with RPMI-8226 leukemia; 108% in the assay with OVCAR-8 ovarian; 107% with OVCAR-5 ovarian; 106% in the assay with OVCAR-4 ovarian; 84.2% with SK-OV-3 ovarian; 106% in the assay on IGROV1 ovarian. Besides, the growth with OVCAR-3 ovarian is 99.9%; in the assay on HS 578T breast, 101%; with T-47D breast it was 74.8%.
In the case of `NC(=O)c1ccc(-c2cccc3c(=O)nc(N4CCOCC4)oc23)cc1`, the growth with RPMI-8226 leukemia is 104%; in the assay with OVCAR-8 ovarian it was 101%; in the assay on OVCAR-5 ovarian, 96.8%; in the assay on OVCAR-4 ovarian, 90.5%; with SK-OV-3 ovarian, 103%; in the assay on IGROV1 ovarian it was 103%. For the same molecule, the figures for the growth in the assay on OVCAR-3 ovarian, in the assay with HS 578T breast and in the assay on T-47D breast were 99.4%, 97.2% and 87.8%, respectively.
Turning to `COc1cc(C(=C2O[C@@H]([C@H]3COC(C)(C)O3)[C@H]3OC(C)(C)O[C@@H]23)c2cc(OC)c(OC)c(OC)c2)cc(OC)c1OC`, the growth with RPMI-8226 leukemia is 88.1%; in the assay with OVCAR-8 ovarian, 108%; in the assay with OVCAR-5 ovarian it was 90.8%; in the assay on OVCAR-4 ovarian it was 108%; with SK-OV-3 ovarian it was 116%; with IGROV1 ovarian, 137%. Also, the values for the growth in the assay on OVCAR-3 ovarian, in the assay with NCI/ADR-RES ovarian and in the assay with T-47D breast were 112%, 91.7% and 95.7%, respectively.
For `Cn1c([N+](=O)[O-])cnc1/C=C1\Oc2cc(Cl)ccc2C1=O`, the growth is 11.7% with RPMI-8226 leukemia; -13.3% (active) with OVCAR-8 ovarian; 29.1% in the assay with OVCAR-5 ovarian; 55% in the assay on OVCAR-4 ovarian; -7.2% (active) in the assay on SK-OV-3 ovarian; -22% (active) in the assay on IGROV1 ovarian. Moreover, the results for the growth in the assay with OVCAR-3 ovarian, with NCI/ADR-RES ovarian and in the assay on T-47D breast were -33.3% (active), -0.2% (active) and 86.6%, respectively.
Turning to `COc1ccc2nc3cc(Cl)ccc3c(NCCNCC(C)O)c2c1` (stereo not given), the growth is 19.8% in the assay on RPMI-8226 leukemia; 17.1% with OVCAR-8 ovarian; 24.6% in the assay with OVCAR-5 ovarian; 37% with OVCAR-4 ovarian; 37.5% with SK-OV-3 ovarian; 26.2% with IGROV1 ovarian. The figures for the growth in the assay on HS 578T breast, in the assay on NCI/ADR-RES ovarian and in the assay with T-47D breast were 67.2%, 51.9% and 25.9%, respectively.
`CCCCN(CCCC)CCCCCCCCC(O)c1cc2ccccc2c2ccccc12` (stereo not given): the growth was -7.55% (active) in the assay on RPMI-8226 leukemia; 49.4% in the assay on OVCAR-8 ovarian; 74.8% with OVCAR-5 ovarian; 46.2% in the assay with OVCAR-4 ovarian; 80.7% in the assay with SK-OV-3 ovarian; 44.8% with IGROV1 ovarian. Also, the figures for the growth in the assay with HS 578T breast, in the assay on NCI/ADR-RES ovarian and in the assay on T-47D breast were 73.7%, 54.6% and 31.7%, respectively.

The values are drawn from PubChem BioAssay (NCI).
